About 100 (0.1%) of roughly 96,000 compounds were called active. The full list was thinned out, with actives kept by preference. Potency and affinity values are given separately. Values without a mark were called inactive.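 Rule for the calls: active = displacement above 50% at 20 µM plus a fluorescence interference ratio under 1.5; inactive = the rest.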

In this experiment the target is Bcl-2-like protein 10 (Homo sapiens) (UniProt Q9HD36). As to the kind of experiment: Bcl-B/TR3 peptide binding disruption – biochemical, fluorescence polarization, FITC-TR3 peptide, selectivity assay for Bfl-1 inhibitor project, primary screen (AID 748).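 Note: plate controls were wells without compound for no effect and wells lacking Bcl-B protein for full effect.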 The settings on record: FP displacement of FITC-TR3 peptide from Bcl-B; at 20 µM; active compounds read high. On the technique in general: Fluorescence polarisation rises when a labelled molecule tumbles more slowly, as on binding a larger partner.
With `Cc1cc(C)n(C(=O)CCN2C(=O)c3ccccc3C2=O)n1`, the displacement is -3.1%.
As to `Cc1ccc(C)c(NC(=O)C2C(c3ccccc3)C2(Cl)Cl)c1` (stereo not given), the displacement is -7.6%.
In the case of `CSc1nnc2n(Cc3ccccc3)c(=O)c3c4c(sc3n12)COC(C(C)C)C4` (stereo not given), the displacement is 1.6%.
`Cc1nn(C)cc1CNC(=O)c1cccc(Cl)c1`: the displacement was 3.4%.
The value for `Cc1nn(-c2ccccc2)c(Cl)c1/C=N/Nc1ccc(S(=O)(=O)Nc2ccccc2C(=O)O)cc1[N+](=O)[O-]` was 62.4% (active); that for `NC(=S)N/N=C/c1ccc(-c2cccc([N+](=O)[O-])c2)o1` was -3.1%; that for `CCOC(=O)c1[nH]c(C(=O)O)c(CCN(CC)CC)c1C` was 0.1%.
The value for `O=C(Nc1ccc(F)cc1F)c1cc2ncc(Br)cn2n1` was -2.9%; that for `Cc1ccc(NC(=O)c2nc[nH]c2C(=O)Nc2ccc(C)cc2)cc1` was 4%; that for `COc1ccc(Cl)cc1N1C(=O)[C@@H]2C(c3cccc(OC)c3OC)=NO[C@@H]2C1=O` was 8.5%.
In the case of `Cc1ccc(Cl)c(OCC(=O)Nc2ccc3c(c2)OCCO3)c1` it was 1.3%; in that of `Cc1cc2c(c(=O)n1CC1CCCO1)C(c1ccco1)C(C#N)=C(N)O2` (stereo not given), -1.3%.
As for `Cc1cccc(C)c1NC(=O)CNc1ccccc1`, the displacement was 0.2%.
For the molecule `Cc1cc(=O)oc2cc(OCC(=O)N3CCc4ccccc4C3)ccc12`, the displacement is -2.9%.
In the case of `Cc1ccc(-c2cc(C(F)(F)F)n3nc(C(=O)Nc4c(C)n(C)n(-c5ccccc5)c4=O)cc3n2)cc1` it was -12.8%; in that of `Cc1cc(C)nc(Nc2ccc(N3CCOCC3)cc2)n1`, 37.9%; in that of `Cc1ccc(NC(=O)c2noc3c2CCCCC3)cc1`, -10.5%.
The value for `O=C1c2sc3nc4c(c(=O)n3c2C(=O)N1c1ccccc1)CCC4` was 7%; that for `CCOc1ccc(C(=O)Nc2ccc(N3CCCC3)cc2)cc1` was 35.5%.
Consider `O=C1NCCCc2nc(Oc3ccccc3)sc21`, for which the displacement is 1.4%.
`CC(C)CC(=O)c1c[nH]c(C(=O)NCCCn2ccnc2)c1`: the displacement is 0%.
The value for `CN(C)c1ccc(C2N(c3ccc(F)cc3)C(=O)C3CCCN32)cc1` (stereo not given) was -12.2%; that for `CN(C)S(=O)(=O)N(Cc1ccc(Br)cc1)c1ccccc1` was 0%; that for `Clc1cccc(/C=N\Nc2nccs2)c1` was -14.4%.
The value for `COc1ccc(S(=O)(=O)N2CCCC2C(=O)Nc2ccc(C)cc2)cc1` (stereo not given) was -2%; that for `COc1ccc(CCNC(=O)c2c(-c3ccccc3)noc2C)cc1OC` was -0.3%; that for `Cc1cc(=O)oc2ccc(OCC(=O)N3CCC(C)CC3)cc12` was -6.2%.
In the case of `CCn1c(SC)nc2c(c1=O)SC(C)C2` (stereo not given) it was -13.3%; in that of `O=C(CCN1Cc2ccccc2C1)c1ccc2c(c1)OCCO2`, 0.8%; in that of `Cc1c(NC(=O)c2cc(-c3ccccc3)on2)c(=O)n(-c2ccccc2)n1C`, 1.8%.
In the case of `Cc1cccc(NC(=O)c2cc(-c3ccco3)nc3ccccc23)n1`, the displacement is 41.4%.
In the case of `O=C(NCc1ccco1)c1cc(-c2ccc(F)cc2)on1`, the displacement was 1.1%.
As for `CCCOc1cc(C)nc(-c2ccccc2O)n1`, the displacement was -2.4%.
The value for `O=C(O)CN(c1ccc(F)cc1)S(=O)(=O)c1ccc2c(c1)OCCO2` was -1.7%; that for `CC(C)Oc1ccc(C(=O)Nc2ccc(N3CCCC3)cc2)cc1` was 0%.
The value for `O/N=C/c1cccn1-c1ccc(O)cc1` was 0.9%; that for `CC(C)CC(C(=O)Nn1cnnc1)N1C(=O)c2ccccc2C1=O` (stereo not given) was -8.4%.
In the case of `COc1ccc(CC(=O)OCC(=O)Nc2ncc(Cl)cc2Cl)cc1` it was 41.3%.
`O=C(O)c1cn[nH]c1-n1cnnn1`: the displacement is 0.2%.
As to `CCCn1c(CN2CCN(C(=O)c3ccco3)CC2)nc2c1c(=O)n(C)c(=O)n2C`, the displacement was -3.6%.
As for `O=C(c1ccc(=O)oc1)N1CCOCC1`, the displacement was -16.5%.
Turning to `COC(=O)[C@H](Cc1ccccc1)NC(=O)NCc1ccc(S(N)(=O)=O)cc1`, the displacement was 3%.
In the case of `O=C(Nc1cccnc1)c1c(F)cccc1F` it was 7.8%; in that of `CCOc1ccc(N2C(=O)CC(N3CCN(C4CCc5ccccc5C4)CC3)C2=O)cc1` (stereo not given), 5.4%; in that of `Clc1ccc2nc(CN3CCCCC3)cn2c1`, 10.1%.
In the case of `O=c1c2cc(N3CCOCC3)ccc2[nH]c(=S)n1CCCN1CCCCC1` it was 10.5%; in that of `COc1ccccc1NC(=O)CNC(=O)c1ccc(F)cc1`, -4.7%.
On to `O=C(Nc1ccc(N2CCCC2)cc1)C(Cl)c1ccccc1` (stereo not given), for which the displacement was -13.8%.
The value for `O=C(O)c1cc(-c2ccc(/C=N/Nc3ccc(Cl)cc3)o2)ccc1Cl` was -20.9%; that for `Cn1c(=O)[nH]c(=O)c2c1nc(Br)n2CC(O)c1ccccc1` (stereo not given) was 6.4%.
The value for `O=C(NCN1CCN(c2ccccc2F)CC1)c1cccnc1` was -3.4%; that for `Cc1ccc2oc(-c3cccc(NC(=O)c4ccc(Br)o4)c3)nc2c1` was -23.6%; that for `Cc1c(C(=O)OCC2CCCO2)[nH]c2c1C(=O)CC(c1ccc(N(C)C)cc1)C2` (stereo not given) was -1.6%.
`CC(=O)c1c(C)[nH]c(C(=O)Nc2c(C)n(C)n(-c3ccccc3)c2=O)c1C`: the displacement is 1%.
The value for `O=C(Nc1ccc(N2CCOCC2)cc1)c1ccc2nc(-c3ccco3)c(-c3ccco3)nc2c1` was 0%; that for `O=C(COC(=O)CCOc1ccccc1)Nc1ccc(Cl)cn1` was 16%.
Turning to `COc1ccc(S(=O)(=O)Cc2ccc(C(=O)N3CCc4ccccc4C3)o2)cc1`, the displacement is 9.8%.
In the case of `CCc1cn(S(=O)(=O)c2ccccc2OC)nc1N` it was -3.2%.
For the molecule `Cn1c(=O)[nH]c(=O)c2c1nc(Br)n2Cc1ccccc1Cl`, the displacement was -0.4%.
As for `Cn1c(=O)c2nnn(/N=C(\c3ccccc3)C3CC3)c2n(C)c1=O`, the displacement was 0.7%.
In the case of `CC1(C)OC(=O)C(=CNc2ccccc2F)C(=O)O1` it was 5.4%; in that of `O=C(COC(=O)c1ccco1)NCc1ccco1`, 3.5%; in that of `COc1cc(/C=C(/C#N)c2ccc(C)cc2)ccc1Oc1ccc([N+](=O)[O-])cn1`, -0.7%.
The value for `COc1ccc(Nc2nc(N3CCCCC3)c3ccccc3n2)cc1` was 6.9%; that for `O=C(O)Cc1coc(-c2ccc(F)cc2)n1` was -15.2%.
`CCOC(=O)c1[nH]c2c(c1C)C(=O)CC(c1ccco1)C2` (stereo not given): the displacement was 10.9%.
`CCCC(=O)Nc1ccc2oc(-c3ccc(OC)c(Br)c3)nc2c1`: the displacement was -48.6%.
As for `Cc1cc(NC(=O)CN2CCN(S(=O)(=O)c3ccc4ccccc4c3)CC2)no1`, the displacement was -1%.
In the case of `COc1ccc2nc(SCC(=O)/C(C#N)=C(\C)N)[nH]c2c1` it was -14.3%.
The value for `CC1(C)CC(NC(=O)c2coc(=O)c(Br)c2)CC(C)(C)N1` was 6.4%; that for `O=C(COC(=O)c1cc(-c2ccco2)nc2ccccc12)NCc1ccccc1` was -3%.
In the case of `CC(C)c1nnc(NC(=O)CCN2C(=O)c3ccccc3C2=O)s1` it was -5.9%.
Take `Cc1nnc(NC(=O)Cc2cccs2)s1`: the displacement was 40.2%.
Turning to `Brc1ccc(-c2nn3c(-c4ccco4)nnc3s2)o1`, the displacement was 30%.
For the molecule `O=C(COC(=O)CCCN1C(=O)c2ccccc2C1=O)Nc1ncc(Cl)cc1Cl`, the displacement was 43.6%.
In the case of `Cc1ccc(-n2c(SCC(=O)N3CCCC3)nc3c(c2=O)SCC3)cc1` it was 1%; in that of `CC1(C)OC(=O)C(=CNn2cnc3ccccc3c2=O)C(=O)O1`, -2.6%; in that of `COc1ccc(OCCCC(=O)NC(C)c2ccccc2)cc1` (stereo not given), 3.5%.
The value for `CCOC(=O)c1[nH]c(C)c(/C(O)=C2\C(=O)C(=O)N(CCCN3CCOCC3)C2c2cccnc2)c1C` (stereo not given) was 5%.
The value for `O=c1[nH]c(=O)n(C2CCCO2)cc1Br` (stereo not given) was -6.3%; that for `CCOC(=O)COc1ccc(S(=O)(=O)N2CCc3ccccc3C2)cc1` was 0.4%.
Turning to `CS(=O)(=O)N(Cc1ccc(C(=O)Nc2ccccc2Sc2ccccc2)cc1)c1ccccc1`, the displacement is -11.2%.
With `Cc1ccc(NC(=O)CN2CC(C)SC2=NC2CCCCC2)cc1` (stereo not given), the displacement is -0.9%.
In the case of `Cc1nn(Cc2cccc(C(=O)Nc3ccn(Cc4ccccc4)n3)c2)c(C)c1[N+](=O)[O-]` it was 3.7%; in that of `CCc1ccc(NC(=O)c2noc3c2CCCCC3)cc1`, -3%.
For the molecule `COc1c(/C=N/Nc2ccc([N+](=O)[O-])cc2[N+](=O)[O-])c(C)nn1-c1ccccc1`, the displacement is -2.4%.
`CC(SCCc1ccccn1)C(=O)O` (stereo not given): the displacement was -2%.
The value for `COc1cc(C2CC(=O)NC3=C2C(=O)CC(C)(C)C3)cc(OC)c1O` (stereo not given) was -3.3%; that for `Clc1ccc2nc(CN3CCCCCC3)cn2c1` was -3.6%; that for `O=C(Nc1ccc2nsnc2c1)N1CCCCCC1` was 1.1%.
Regarding `COc1ccc(C(=O)N2CCOCC2)cc1Br`, the displacement is -9.8%.
For the molecule `CCc1cc(C(=O)Cc2cnn(-c3ccccc3)c2)c(O)cc1O`, the displacement is -5.9%.
The value for `ON=Cc1cccn1-c1ccccc1` was 3.4%; that for `CCCCn1c(CCC(=O)O)ccc1-c1cccs1` was 4.3%.
Turning to `Brc1ccc(C2Nc3cccc4cccc(c34)N2)o1`, the displacement is 17.6%.
